# High-throughput results: PubChem BioAssay, Bradner/Qi Labs at DFCI
# This is one part of a sample in which hits are shown more often than they occur.
# CBX7 inh – blocks human CBX7 binding to H3K27me3 peptide. O95931. AlphaScreen His6-CBX7 / biotin-H3K27me3 peptide binding; active compounds read low. normalised signal (fraction of DMSO) (test concentration not listed). 66,000 tested, 1.1% active; in the data active means normalised signal below about 0.5
# Target sequence (O95931 whole entry, looked up): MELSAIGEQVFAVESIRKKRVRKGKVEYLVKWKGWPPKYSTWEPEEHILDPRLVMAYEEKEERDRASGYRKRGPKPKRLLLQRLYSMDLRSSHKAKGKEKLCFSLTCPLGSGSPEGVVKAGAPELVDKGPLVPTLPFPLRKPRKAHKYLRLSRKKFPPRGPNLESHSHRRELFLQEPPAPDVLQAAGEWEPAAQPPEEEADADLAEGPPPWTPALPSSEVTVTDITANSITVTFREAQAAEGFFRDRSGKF
# Starred values were filed as active, the others as inactive.
SMILES,CBX7 inh
CN(CC(=O)Nc1c2c(nc3c1CCC3)CCCC2)Cc1ccccc1,0.242*
Cc1ccccc1Nc1nc(-c2sc(N)nc2C)cs1,0.66
Cc1cccc(NC(=O)c2sc3nc4c(cc3c2N)CCCC4)c1C,1
CCc1cccc(CC)c1NS(=O)(=O)c1ccc2c(c1)CCN2C(C)=O,0.994
Cc1ccc(-c2nc3ccccn3c2Nc2ccc(F)cc2)cc1,0.853
COc1ccc(CSc2nc3ccccc3[nH]2)cc1,0.975
O=C(CSc1nnc(-c2cccnc2)n1Cc1ccccc1)Nc1ccc(F)cc1,1.1
COc1cccc(-c2nnc(SCC(=O)Nc3nccs3)o2)c1,0.925
Cc1ccc(-n2ncc3c(NCc4ccccn4)ncnc32)c(C)c1,0.119*
c1ccc(CSc2nnc3c(n2)[nH]c2ccccc23)cc1,1.1
CCCCn1cnc2cc(NCc3ccccc3Cl)ccc21,0.225*
CCC(=O)Nc1nc(C)c(-c2csc(Nc3ccccc3OC)n2)s1,0.832
Cc1ccc(CNc2ccc3c(c2)ncn3C)cc1,0.651
CCC(=O)N1CCc2cc(S(=O)(=O)NCCCN3CCN(CC)CC3)ccc21,1.01
Cc1ccccc1Nc1cc(C(=O)NCc2ccccn2)c2ccccc2n1,0.948
COc1ccc(C2NCCc3c2[nH]c2ccccc32)cc1CSc1nc2ccccc2[nH]1 (configuration not stated),0.895
Cn1cc(C(=O)Nc2ccc3c(c2)OCO3)c2ccccc2c1=O,0.974
Cc1ccc2nc(-c3ccc(NC(=O)c4ccc(Cl)cc4)cc3)oc2c1,1.08
CC1CCN(S(=O)(=O)N2CCC(C(=O)Nc3nnc(N4CCN(C)CC4)s3)CC2)CC1,1.06
COc1ccc(C2NC(C(=O)O)Cc3[nH]cnc32)cc1CSc1nc2ccccc2[nH]1 (configuration not stated),0.495*
O=C(NCCCn1ccnc1)C(O)(c1ccccc1)c1ccccc1,1
Cc1nc2ccccn2c1-c1csc(Nc2ccc(Br)cc2)n1,1.02
COC(=O)c1cn(-c2ccccc2)nc1-c1ccc(OC)cc1,1.04
CCCCn1cnc2cc(NCc3cccc(OC)c3)ccc21,0.357*
Cc1onc(-c2c(F)cccc2Cl)c1C(=O)Nc1ccccc1,1
SMILES,CBX7 inh
CCCCN1CCCc2cc(CN(CCCN3CCOCC3)C(=O)Nc3ccc(CC)cc3)ccc21,0.233*
Cc1nc(N)sc1-c1csc(Nc2ncccn2)n1,0.693
O=C(Nc1cccc(-c2nc3ncccc3o2)c1)c1ccccc1Br,1.09
CCOC(=O)c1cccc(NC(=O)Cn2ncc3c2-c2ccccc2OC3)c1,0.924
Cc1ccc(-c2noc(CN(C(C)C)S(=O)(=O)c3ccc(Cl)cc3)n2)cc1,1.08
O=S(=O)(Nc1nccs1)c1ccc(Nc2nnc(-c3ccccc3)c3ccccc23)cc1,0.0457*
CC(C)c1ccc(NC(=O)C(c2ccc3c(c2)OCO3)N2CCc3ccccc32)cc1 (configuration not stated),0.66
CCOc1ccc(C2NCCc3c2[nH]c2ccccc32)cc1 (configuration not stated),0.72
CC(C)c1ccc(NC(=O)C(c2ccccc2)N2CCc3ccccc32)cc1 (configuration not stated),0.495*
COc1ccccc1CNC(=O)c1nn(-c2ccccc2OC)c(=O)c2ccccc12,0.941
CN(C1CCCCC1)S(=O)(=O)c1ccc(C(=O)Nc2nc(-c3ccncc3)cs2)cc1,0.961
Cc1ccc(Nc2c(-c3ccccn3)nc3ccc(Br)cn23)cc1,0.97
CCN(C(=O)CCc1nc(-c2ccccc2F)no1)c1cccc(C)c1,0.958
Fc1ccc(C(c2ccccc2)N2CCN(CCCc3c[nH]c4ccccc34)CC2)cc1 (configuration not stated),0.512
Fc1ccc(-c2nc3ncccn3c2Nc2ccc(Cl)cc2)cc1,1.15
COc1ccccc1-c1c(C)nn2c(N3CCc4ccccc4C3)cc(C)nc12,1.25
Cc1ccc(-c2noc(CN3CCN(c4ccc(F)cc4)CC3)n2)cc1,0.99
CCOc1ccc(-c2cc(C(=O)NCCN(CC)c3ccccc3)c3ccccc3n2)cc1,0.94
CC(C)CN(CCCNC(=O)c1csc2c1CCCC2)CC(C)C,1.08
Cc1oc(-c2cccc(Br)c2)nc1CN1CCC(C(=O)NCC2CCCO2)CC1 (configuration not stated),0.981
N#Cc1nc(COc2ccccc2F)oc1N1CCCCCC1,0.561
CCN(CCCNC(=O)c1cc(-c2ccncc2)nc2ccccc12)c1ccccc1,0.314*
O=C(CNC(=O)Cn1ccc2ccccc2c1=O)NCCCN1CCOCC1,1.21
COc1ccc(Nc2nc(-c3ccccc3Cl)nc3ccccc23)cc1,1.09
CCOCCCNC(=O)CN1C(=O)CSc2ncccc21,1.06
SMILES,CBX7 inh
CC(C)OCCCNC(=O)CCn1nc(-c2ccc(Cl)cc2)ccc1=O,1.01
COCCNC(=O)c1nn(-c2ccccc2OC)c(=O)c2ccccc12,1.01
O=C(CC(Sc1cccc2cccnc12)c1ccc(F)cc1)c1cccs1 (configuration not stated),0.00632*
Cc1ccc(NC(=O)CCc2c(C)nc3c(-c4ccc(F)cc4)c(C)nn3c2C)c(C)c1,1.15
NC(=O)C1CCN(CC(=O)Nc2c3c(nc4ccccc24)CCC3)CC1,1.35
Cc1cccc(-c2noc(CN(C(=O)c3cccc(Br)c3)C(C)C)n2)c1,0.931
Cc1ccc(NC(=O)c2cccc3c2C(=O)N(C2CCCCC2)C3)cc1F,0.919
CCN(CCCNC(=O)CCNS(=O)(=O)c1ccc2c(c1)CCC(=O)N2)c1cccc(C)c1,1
Cc1ccc(Nc2ncc(C(=O)NC(C)C)c3ccccc23)cc1Cl,1.17
CC(=O)N1CCN(CC(O)COc2ccc(Br)cc2)CC1 (configuration not stated),0.464*
CN(C1CCCCC1)S(=O)(=O)c1ccc(C(=O)Nc2nc(-c3ccccn3)cs2)cc1,0.887
CCc1ccc2oc(-c3cccc(NC(=O)c4ccc(F)cc4)c3)nc2c1,1.03
Cc1ccsc1-c1nc(CSCC(=O)NCCc2ccc(Cl)cc2)c(C)o1,0.854
COc1ccccc1Nc1nc(-c2sc(N)nc2C)cs1,0.372*
COc1ccc(C)cc1S(=O)(=O)NCCc1c(C)[nH]c2ccc(F)cc12,0.996
COc1ccc(CN(C)CCc2ccccn2)cc1OC,0.469*
COc1ccc(-c2nc(CSCC(=O)NCc3ccc(F)cc3)c(C)o2)cc1,0.947
CC(C)c1ccc2oc(-c3ccc(NC(=O)c4ccccc4F)cc3)nc2c1,1.03
CCCCN(CC)S(=O)(=O)c1ccc(C(=O)Nc2c(C(=O)OCC)oc3ccccc23)cc1,1.1
CC1CCN(C(=O)CSc2nc(NCc3ccc(Cl)cc3)c3ccccc3n2)CC1,0.937
CCCCOC(=O)c1ccc(N2C(=O)CC(N3CCN(c4ccccn4)CC3)C2=O)cc1 (configuration not stated),1.02
COCc1nnc(NC(=O)c2ccc(S(=O)(=O)N(CC(C)C)CC(C)C)cc2)o1,0.0806*
COc1ccc(Cl)cc1NC(=O)c1c(C)c(-c2ccccc2)nc2ccccc12,0.916
COc1ccc(-c2cc(-c3c(O)c(OC)c4occc4c3OC)[nH]n2)cc1OC,0.45*
CC(C)C(=O)Nc1nc(-c2ccc(Oc3ccccc3)cc2)cs1,0.945
Cc1ccccc1Nc1c(-c2ccccn2)nc2ccc(Br)cn12,0.916
Cc1ccc2c(c1)NC(=O)C(CC(=O)NC(C)CCc1ccccc1)O2 (configuration not stated),0.995
COc1ccccc1Nc1nc(-c2sc(NC(C)=O)nc2C)cs1,0.943
O=C1CC2c3ccccc3C1C1C(=O)N(Cc3cccnc3)C(=O)C21 (configuration not stated),0.982
